Bioassay records deposited in PubChem by National Center for Advancing Translational Sciences (NCATS).
Compounds with a hit are over-represented: about 3% of the library has one in this group of screens.
12-LOX inh: Primary qHTS assay for inhibitors of human arachidonate 12S-lipoxygenase (ALOX12): Round 2; purified 12hLO, xylenol orange hydroperoxide absorbance; Potency, µM (series often up to 108 µM), actives largely listed as inhibitors; actives 1.1% (n = 580,000); AID 1671190, 2021
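Purified human 12hLO (150 nM final) in 25 mM Hepes, 0.01% Triton X-100, pH 7.0 was preincubated 15 min at room temperature with compound. Then 40 uM arachidonic acid was added, 30 min. Hydroperoxide was read by Fe-XO absorbance ratio 573/405 nm.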
PLK1 PBD inh: qHTS for Inhibitors of PLK1-PDB (polo-like kinase 1 - polo-box domain): Primary Screen; Serine/threonine-protein kinase PLK1 (Homo sapiens), P53350; Plk1 PBD binding of FITC phosphopeptide, fluorescence polarization; Potency, µM, most hits filed as inhibitors; actives 2.8% (n = 360,000); also: series mostly up to about 57 µM; nearly all actives have a fitted effect of over 65% in size
Target sequence (P53350 whole entry, looked up, the tested form may be a part): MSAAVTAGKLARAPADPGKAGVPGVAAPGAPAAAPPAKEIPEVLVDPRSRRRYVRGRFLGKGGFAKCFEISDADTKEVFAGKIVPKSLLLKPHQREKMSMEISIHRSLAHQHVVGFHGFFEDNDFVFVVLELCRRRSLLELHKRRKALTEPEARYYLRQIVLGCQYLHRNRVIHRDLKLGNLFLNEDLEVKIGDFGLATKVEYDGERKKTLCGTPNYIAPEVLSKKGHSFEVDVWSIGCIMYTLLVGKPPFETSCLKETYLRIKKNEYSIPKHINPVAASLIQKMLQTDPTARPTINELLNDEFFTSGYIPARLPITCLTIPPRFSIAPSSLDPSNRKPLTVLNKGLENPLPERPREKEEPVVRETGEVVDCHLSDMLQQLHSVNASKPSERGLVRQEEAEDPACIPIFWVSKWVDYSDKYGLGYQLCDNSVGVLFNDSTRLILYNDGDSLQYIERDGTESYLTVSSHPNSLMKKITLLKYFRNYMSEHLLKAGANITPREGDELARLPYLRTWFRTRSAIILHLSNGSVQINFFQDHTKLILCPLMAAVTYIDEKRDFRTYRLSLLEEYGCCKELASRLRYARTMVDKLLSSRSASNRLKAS
KAT2A inh: qHTS Assay for Inhibitors of GCN5L2. Histone acetyltransferase KAT2A (Homo sapiens), Q92830. GCN5L2 HAT assay, ThioGlo1 CoA-SH fluorescence. Potency, µM (doses to about 58.9 µM), actives largely listed as inhibitors. actives 0.21% (n = 390,000). AID 504327, 2011
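ThioGlo1-coupled HAT assay: 20nM GCN5L2, 70uM acetyl-CoA, 75uM H3(1-25) peptide, pH 7.5. Fluorescence read at 340/540nm at start and after 20 min at room temperature.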
VDR inhibitor: Inhibitors of the vitamin D receptor (VDR): qHTS; Vitamin D3 receptor (Homo sapiens), P11473; VDR-SRC2-3 peptide fluorescence polarization, 2 h; Potency, µM, hits mostly inhibitors; actives 0.93% (n = 400,000)
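Measured by FP: displacement of SRC2-3 coactivator peptide from VDR by library compounds, following a two-hour ambient incubation.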
Numbers stand for hits; 0 = inactive; ? = inconclusive; - = not tested or not shown; ! = a repeat was not active; [ ] = dose if it differs, or a comment. Calls follow the shape of the dose curve; as a rule, active = well fitted curve in the direction sought with a large enough effect; inconclusive = small, poorly fitted or top-dose-only effect, or another doubt; inactive = no such curve, though single readings can be large; an effect the other way counts as inactive or inconclusive.

SMILES	12-LOX inh	PLK1 PBD inh	KAT2A inh	VDR inhibitor
c1ccc(CCNc2nnnn2-c2ccccc2)cc1	0	0	0	0
Cc1cc(NC(=O)/C=C/c2ccco2)ccc1NC(=O)c1ccccc1	0	0	3.2µM	0
Nc1ccc(O)c(C(=O)O)c1	0[22.9 µM]	-	?	44.7µM!
COc1ccc(C(c2c(C)[nH]n(C(N)=S)c2=O)C(C#N)C#N)cc1 (stereo unspecified)	?	21µM	0	28µM
COC(=O)c1cc(Sc2c(Cl)cccc2Cl)ccn1	40µM	0	0	0
O=C1OCC2(CCN(Cc3ccc4c(c3)CCO4)C2)N1Cc1ccccc1 (stereo unspecified)	56µM	-	-	-
COc1cc(OC)cc(C(=O)N2CC(c3noc(-c4ccccc4)n3)C2)c1	0	-	-	-
Cc1cc(C)c2oc(C(=O)Nc3ccc(S(=O)(=O)Nc4onc(C)c4C)cc3)cc(=O)c2c1	0	-	-	-
CC1(N2CCOCC2)CC2(O)C(=[N+]1[O-])CCc1c2no[n+]1[O-] (stereo unspecified)	-	6µM	0	0
CCc1ccccc1NC(=O)CSc1nnc2[nH]c(=O)c(Cc3ccc(C)cc3)nn12	0	-	-	-
NC(CSC(c1ccccc1)(c1ccccc1)c1ccc2c(c1)OCO2)C(=O)O (stereo unspecified)	13µM	?	-	-
COc1ccc(C2C(C(C)=O)=C(C)N=c3s/c(=C/c4ccc5c(c4)OCO5)c(=O)n32)cc1 (stereo unspecified)	-	-	0	-
O=C(c1cnc(Cc2c[nH]c3ccccc23)c(I)c1)N1CCOCC1	20µM	-	-	-
O=C(N/N=C/c1ccc(N2CCCCC2)o1)c1ccccc1[N+](=O)[O-]	?	0	0	39.8µM
COC(=O)C1=C(C)N=C2SC=C(CC(=O)NCCc3cccs3)N2C1c1ccccc1Cl (stereo unspecified)	0	-	-	-
COc1ccccc1NS(=O)(=O)c1cc(NC(=O)c2ccc(NC(C)=O)cc2)ccc1N1CCOCC1	?	27µM	-	?
COC(=O)CNC(=O)C(c1ccccc1)c1ccccc1	0	-	-	-
COc1ccc(C(C[N+](=O)[O-])c2c(-c3ccccc3)cc3ccccn23)c(OC)c1 (stereo unspecified)	1.6µM	0	0	71µM
CC1(c2ccccc2)N(Cc2ccccc2)C(=O)OC12CCN(Cc1cccnc1)CC2 (stereo unspecified)	0	-	-	-
CC(C)c1ccccc1Cc1cc(C(=O)Nc2ccc(S(=O)(=O)c3ccccc3C(C)(C)C)cc2)c(O)c(O)c1O	9.7µM	-	-	-
CN(CCCNC(=O)c1ccc2n[nH]nc2c1)Cc1ccccc1	0	-	-	-
Cc1c(CC(=O)NCc2ccc(F)cc2)c(=O)oc2cc(O)ccc12	0	-	-	-
CCCC1=C(C(=O)OCC)C(c2cc(Cl)cc(OC)c2OCC(=O)OCC)NC(=O)N1 (stereo unspecified)	0	29.9µM	0	0
O=C1CNC(=O)/C1=C/c1ccc(Br)cc1	0	7.5µM	0	0
CN1CCc2c(sc3c2C(=O)NC(c2ccc(OC(=O)c4ccc(C(C)(C)C)cc4)cc2)N3)C1 (stereo unspecified)	0	-	0	0
SMILES	12-LOX inh	PLK1 PBD inh	KAT2A inh	VDR inhibitor
COc1cc(CNCCc2ccc(S(N)(=O)=O)cc2)ccc1OCc1ccc(Cl)cc1	39.8µM	0	0	0
CC1(c2ccccc2)N(Cc2ccccc2F)C(=O)OC12CCN(C(=O)c1cccc(C#N)c1)CC2 (stereo unspecified)	0	-	-	-
CCCCC(=O)N/N=C/c1ccc(C)cc1	0	-	-	-
COc1ccc(NC(=S)Nc2ncccc2C)cc1OC	5.01µM	0	0	0
O=C1ON=C(c2ccccc2)/C1=C/c1cccnc1	0	0	0	0
Cc1c(C)c2c(c(C)c1O)CCC(C)(COc1ccc(CC3SC(=O)NC3=O)cc1)O2 (stereo unspecified)	?	-	?	0
COc1ccc(C(=O)N2CCC3(C2)C(=NC2CCCC2)NC(=O)N3c2cccc(OC)c2)cc1 (stereo unspecified)	0[6.33 µM]	-	-	-
Nn1c(SCc2ncc(-c3ccccc3)o2)nnc1-c1ccccc1F	6.3µM	-	-	-
Cc1ccc(S(=O)(=O)N2C(c3cccc(Cl)c3)CC=C(C(=O)O)C2c2cccc(Cl)c2)cc1 (stereo unspecified)	0	0	-	-
CCOc1cc(/C=N/O)ccc1OCc1ccc([N+](=O)[O-])cc1	0	24µM	0	?
O=C(COc1ccccc1)Nc1ccccc1Oc1ccccc1	0	0	0	0
CC12CC3(C)CC(C(=O)O)(C1)CC(C(=O)O)(C2)C3	0	-	-	-
COc1ccc(N2C(=O)CN(C3CCCCC3)[C@H]3CS(=O)(=O)C[C@H]32)cc1	10µM	-	-	-
O=C(OCc1nc2ccc(Cl)cc2n1CCO)c1ccc2c(c1)OCO2	0	0	0	0
O=C(NCCc1ccco1)C1CCN(c2ccc(C(F)(F)F)cn2)CC1	0	-	-	-
O=C1NC[C@H](Cc2ccccc2)N(C[C@H]2CCCN2C[C@H](Cc2ccc(O)cc2)N2C[C@H](Cc3ccc(O)cc3)N(CC3CCCCCC3)C(=O)C2=O)C1=O	15.8µM	0	-	0
CC(=O)C1=C(O)C(CSCc2ccccc2)N(C)C1=O (stereo unspecified)	10µM	?	-	0
CC(C)c1ccc(S(=O)(=O)N2CCC3(CCCNC3)C2)cc1 (stereo unspecified)	0	-	-	-
O=C(O)c1cccc(NC2=C(N3CCOCC3)C(=O)c3ccccc3C2=O)c1	0	0	0	71µM
Cc1ccc(-n2c(=O)c3c(cc(C)n3C)n(CC(=O)Nc3ccccc3F)c2=O)cc1	0	-	-	-
O=C(Nc1ccccc1Cl)c1cnc(N2CCOCC2)c2ccccc12	0	-	-	-
Cn1c(SCC(=O)c2ccc3c(c2)NC(=O)CO3)nnc1-c1ccncc1	0	-	-	-
COc1cc(/C=C2\S/C(=N/S(=O)(=O)c3ccc(C)cc3)NC2=O)c([N+](=O)[O-])cc1OC	?	0	0	0
O=C(NCC(=O)N1CCN(C(=O)c2ccco2)CC1)c1ccc(Br)cc1	0	21µM	0	0
COc1ccc(-c2cnnc(N/N=C/c3ccc(O)c(O)c3)n2)cc1	?	0	0	0
SMILES	12-LOX inh	PLK1 PBD inh	KAT2A inh	VDR inhibitor
C/C(=N\Nc1ccc(C(=O)O)cc1)c1ccc2c(c1)Nc1ccccc1S2	?	29.9µM	0	0
N#CC(=C(O)c1ccc(Cl)cc1Cl)c1nc2cc(Cl)ccc2c(=O)[nH]1	22µM	-	-	-
COc1ccc(N2C(=O)c3ccc(C(=O)OC(C)C)cc3C2=O)cc1	0	2.7µM	0	0
Cc1[nH]c2ccccc2c1C(c1ccncc1)N1CCN(c2ccccn2)CC1 (stereo unspecified)	0	0	0	0
COCCCNCCOCCOc1c(OC)cccc1OC	0	0	0	0
CCOC(=O)c1cc(NC(=O)c2cccc(-c3cc4ccccc4oc3=O)c2)ccc1N1CCOCC1	8.91µM	-	-	-
O=C(c1ccc(F)cc1)N1CCn2c(nn(-c3cccc(Cl)c3)c2=O)C1	0[6.33 µM]	-	-	-
CCOc1c(Cl)cc(CNc2ccc(N3CCCC3)cc2)cc1OC	0	?	0	14µM
